Reference: PubChem BioAssay (NCATS)
Inconclusive results are not listed. The source made the active and inactive calls. Calls come from the whole dose curve; as a rule, active = well fitted cell-killing curve with a large enough effect; inconclusive = small, poorly fitted or top-dose-only effect; inactive = flat fitted curve, though single readings scatter.

Test: Cellular viability qHTS for adrenocortical cancer (ACC) cell line NCI-H295R (AID 1963990); note: nearly all actives have a fitted effect of over 60% in size
Conditions: CellTiter-Glo ATP luminescence, 48 h; series mostly up to 46.1 µM; activity change, negative = viability loss: at the top concentration
Description: PI: Naris Nilubol, MD Surgical Oncology Program, National Cancer Institute (NCI) National Institute of Health (NIH), Bethesda, Maryland Adrenocortical cancer (ACC) is a rare malignancy with poor survival outcomes and few treatment options. Currently, mitotane is the only FDA-approved therapy for ACC. Although adjuvant radiation therapy is rarely utilized, it has the potential to improve survival in select cases. Through a quantitative high-throughput drug screen (qHTS), we identified auranofin (AF), a thioredoxin reductase (TXNRD) inhibitor, as a promising candidate drug. This study aims to evaluate whether AF can enhance the efficacy of radiation therapy in the treatment of ACC. Two human ACC cell lines, SW-13 and NCI-H295R, were screened using the National Center for Advancing Translational Sciences (NCATS) Pharmaceutical Collection (NPC) and the Mechanism Interrogation PlatE (MIPE) library (~4,991 compounds). CellTiter-Glo (Cat # G7570, Promega, Madison, WI) was utilized to measure cell viability. Described herein are the results of the corresponding viability assay.
PROTOCOL TABLE (as described by Inglese J, Shamu CE and Guy RK. 2007) SEQUENCE No. (e.g., 1, 2, 3, etc.); […] (e.g., Cells, Incubation, Reagent, etc.); VALUE; DESCRIPTION. 1; Cells; 5 uL; white, solid-bottom, 1536-well tissue-culture treated plates. 2; Time; overnight culture at 37C with 5% CO2. 3; Compounds and control; 23 nL; Kalypsis pin tool (Wako USA) equipped with a 1536-well pin head to transfer to the assay plates. 4; Time; 48 hours; 37C with 5% CO2. 5; Reagent; 4 uL; CellTiter-Glo luminescent substrate mix. 6; Time; 20 min at room temperature. 7; Detection; Luminescence; ViewLux plate reader NOTES (numbers refer to Sequence numbers above) 1. NCI-H295R cells were harvested from a T175 flask and resuspended in ITS-supplemented DMEM serum-free medium at a concentration of 300 000 cells/mL. Then 5 uL of resuspended cells were dispensed into each well of white, solid-bottom, 1536-well tissue-culture-treated plates using a multidrop combi dispenser. The plates were covered with stainless steel gasket lids. 2-3. The plates were cultured overnight at 37C with 5% CO2. Twenty-three nL of compounds (eight selected concentrations from the NPC / MIPE) or positive control (10 mM stock of bortezomib) in DMSO was transferred to each well of the assay plate using a pin tool (Kalypsys, San Diego, CA, USA). The final concentration of the compounds in the 5 uL assay volume ranged from 0.5 nM to 46 uM. 4-6. After 48 hours of incubation at 37C and 5% CO2, 4 uL of CellTilter-Glo luminescent substrate mix (Promega, Madison, WI, USA) was added to each well. Then the plates were incubated for 20 minutes at room temperature. 7. After incubation, luminescence was measured using a ViewLux plate reader (PerkinElmer, Waltham, MA, USA) with a clear filter was used to measure the number of metabolically competent cells. To determine compound activity in the qHTS assay, the titration-response data for each sample was plotted and modeled by a four-parameter logistic fit yielding IC50 and efficacy (maximal response) values. Raw plate reads for each titration point were normalized relative to positive control ([…], 100% inhibition) and DMSO-only wells (basal, 0%). REFERENCES: Inglese J, Shamu CE and Guy RK, Reporting data from high throughput screening of small molecule libraries, Nature Chemical Biology, 2007, 3(8): 438-441. doi.org/10.1038/nchembio0807-438.

Row | Compound | Potency | activity change, negative = viability loss
1 | NC(=O)c1cnc(N[C@@H]2CCCC[C@@H]2N)nc1Nc1cccc(-n2nccn2)c1 | 25.1 µM (active) | –
2 | CCC1CCCCN1C(=O)n1ncc(C(O)(c2ccccc2)c2ccccc2)n1 (stereo not given) | 28.2 µM (active) | –
3 | Cc1cccc(CC(=O)N2CCc3c2ccc(-c2cn(C)c4ncnc(N)c24)c3F)n1 | – | -7.81% (inactive)
4 | CC(=O)Nc1cccc(O)c1 | – | -13.3% (inactive)
5 | O=C(O)[C@H](Cc1c[nH]c2ccccc12)N1C(=O)c2ccccc2C1=O | – | -1.81% (inactive)
6 | Nc1ccc(S(=O)(=O)c2ccc(N)cc2)cc1 | – | 2.53% (inactive)
7 | O=Cc1ccccc1C=O | – | -7.17% (inactive)
8 | COc1cc([C@@H](CC(=O)O)c2ccc(C)c(CN3C[C@@H](C)Oc4ccccc4S3(=O)=O)c2)cc2nnn(C)c12 | – | -20.2% (inactive)
9 | OC1(c2ccc(Cl)cc2)CCNCC1 | – | -1.77% (inactive)
10 | Cc1cn([C@@H]2C[C@@H](O)[C@H](CO)O2)c(=O)[nH]c1=O | – | -5.54% (inactive)
11 | Nc1ccc(C(=O)N2CC3CC(CN(Cc4ccccc4)C3)C2)cc1 | – | -3.37% (inactive)
12 | CCC1NC(=O)c2cc(S(N)(=O)=O)c(Cl)cc2N1 (stereo not given) | – | 2.83% (inactive)
13 | N[C@@]1(C(=O)O)CS(=O)(=O)[C@H]2[C@H](C(=O)O)[C@H]21 | – | 10.5% (inactive)
14 | CCCCCC1Nc2cc(C(F)(F)F)c(S(N)(=O)=O)cc2S(=O)(=O)N1 (stereo not given) | – | -11.2% (inactive)
15 | N#C/C(=C1/SC[C@@H](c2ccc(Cl)cc2Cl)S1)n1ccnc1 | – | -5.06% (inactive)
16 | COc1cc2nccc(Oc3ccc(NC(=O)Nc4cc(C)on4)c(Cl)c3)c2cc1OC | 14.1 µM (active) | –
17 | Cc1ccc(C(C)C)cc2c(C)ccc1-2 | – | -19.3% (inactive)
18 | CCCCC1(COC(=O)CCC(=O)O)C(=O)N(c2ccccc2)N(c2ccccc2)C1=O | – | -10.7% (inactive)
19 | CC[C@H](CC[C@@H](C)[C@H]1CC[C@H]2[C@@H]3CC=C4C[C@@H](O)CC[C@]4(C)[C@H]3CC[C@]12C)C(C)C | – | -11.6% (inactive)
20 | COc1cc2c3c(n(CCCNCCO)c(=O)c2cc1OC)-c1cc2c(cc1C3=O)OCO2 | 2.82 µM (active) | –

Row | Compound | Potency | activity change, negative = viability loss
21 | COc1cc(Nc2ncc(F)c(Nc3ccc4c(n3)N(COP(=O)(O)O)C(=O)C(C)(C)O4)n2)cc(OC)c1OC | 15.8 µM (active) | –
22 | CC(C)(C(=O)O)c1ccc(C(O)CCCN2CCC(C(O)(c3ccccc3)c3ccccc3)CC2)cc1 (stereo not given) | – | 5.01% (inactive)
23 | CCN1CCN(c2cc3c(cc2F)c(=O)c(C(=O)O)cn3C2CC2)CC1 | – | -13.6% (inactive)
24 | CN(C)c1cccc(-c2c3c(=O)n(-c4ccccc4Cl)[nH]c3cc(=O)n2C)c1 | – | -34.9% (inactive)
25 | CN(C)/C(N)=N/C(=N)N | – | -26.7% (inactive)
26 | CCOc1cc2ncc(C#N)c(Nc3ccc(F)c(Cl)c3)c2cc1NC(=O)/C=C/CN(C)C | 3.55 µM (active) | –
27 | O=C(O)CCNC(=O)c1ccc(N=Nc2ccc(O)c(C(=O)O)c2)cc1 | inactive | –
28 | O=C(NC1CCNCC1)c1[nH]ncc1NC(=O)c1c(Cl)cccc1Cl | 15.8 µM (active) | –
29 | O=C(Nc1cnn2ccc(N3CCC[C@@H]3c3cc(F)ccc3F)nc12)N1CC[C@H](O)C1 | – | -18.7% (inactive)
30 | CCNC(=O)Nc1ncc(-c2cc(-c3c(C)cc(OC)cc3C)nc(-c3cnccn3)n2)s1 | – | -1.21% (inactive)
31 | CN1C(=O)N[C@@H](Cc2c[nH]c3c(Cl)cccc23)C1=O | – | 0.691% (inactive)
32 | CCOC(=O)C1=C(C)NC(=S)NC1c1cccc(O)c1 (stereo not given) | – | -4.03% (inactive)
33 | CC(C)(C)c1nc2c3cc[nH]c(=O)c3c3cc(F)ccc3c2[nH]1 | – | -26.6% (inactive)
34 | CN1CCN2c3ncccc3Cc3ccccc3C2C1 (stereo not given) | – | -1.37% (inactive)
35 | CN1[C@@H]2CC[C@H]1CC(OC(=O)C(O)c1ccccc1)C2 (stereo not given in full) | – | -1.48% (inactive)
36 | N=c1nc(N2CCCCC2)cc(N)n1O | – | 4.37% (inactive)
37 | O=C(O)c1cccnc1 | inactive | –
38 | C=C(c1ccc(C(=O)O)cc1)c1cc2c(cc1C)C(C)(C)CCC2(C)C | inactive | –
39 | COC(=O)c1cccnc1 | – | -1.1% (inactive)
40 | CC(C)Oc1ccc2c(=O)c(-c3ccccc3)coc2c1 | inactive | –
